According to article PMC4336329 (PLoS ONE, 2015):
In all, about 310,000 compounds went through this assay and about 14,000 (4.5%) showed an effect of 50% or more. The effect is printed as a negative number. What follows is part of a selection rich in strong results, with near analogues and random picks from the rest.

biological target: human ether-à-go-go-related gene (hERG) potassium channel (human, UniProt Q12809); test: primary screen, population patch clamp on CHO cells stably expressing hERG; higher = less effect of the substance
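Also: peak tail current of the secondary pulse compared with the same well before compound.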

Sequence of human ether-à-go-go-related gene (hERG) potassium channel (Q12809 whole entry, looked up): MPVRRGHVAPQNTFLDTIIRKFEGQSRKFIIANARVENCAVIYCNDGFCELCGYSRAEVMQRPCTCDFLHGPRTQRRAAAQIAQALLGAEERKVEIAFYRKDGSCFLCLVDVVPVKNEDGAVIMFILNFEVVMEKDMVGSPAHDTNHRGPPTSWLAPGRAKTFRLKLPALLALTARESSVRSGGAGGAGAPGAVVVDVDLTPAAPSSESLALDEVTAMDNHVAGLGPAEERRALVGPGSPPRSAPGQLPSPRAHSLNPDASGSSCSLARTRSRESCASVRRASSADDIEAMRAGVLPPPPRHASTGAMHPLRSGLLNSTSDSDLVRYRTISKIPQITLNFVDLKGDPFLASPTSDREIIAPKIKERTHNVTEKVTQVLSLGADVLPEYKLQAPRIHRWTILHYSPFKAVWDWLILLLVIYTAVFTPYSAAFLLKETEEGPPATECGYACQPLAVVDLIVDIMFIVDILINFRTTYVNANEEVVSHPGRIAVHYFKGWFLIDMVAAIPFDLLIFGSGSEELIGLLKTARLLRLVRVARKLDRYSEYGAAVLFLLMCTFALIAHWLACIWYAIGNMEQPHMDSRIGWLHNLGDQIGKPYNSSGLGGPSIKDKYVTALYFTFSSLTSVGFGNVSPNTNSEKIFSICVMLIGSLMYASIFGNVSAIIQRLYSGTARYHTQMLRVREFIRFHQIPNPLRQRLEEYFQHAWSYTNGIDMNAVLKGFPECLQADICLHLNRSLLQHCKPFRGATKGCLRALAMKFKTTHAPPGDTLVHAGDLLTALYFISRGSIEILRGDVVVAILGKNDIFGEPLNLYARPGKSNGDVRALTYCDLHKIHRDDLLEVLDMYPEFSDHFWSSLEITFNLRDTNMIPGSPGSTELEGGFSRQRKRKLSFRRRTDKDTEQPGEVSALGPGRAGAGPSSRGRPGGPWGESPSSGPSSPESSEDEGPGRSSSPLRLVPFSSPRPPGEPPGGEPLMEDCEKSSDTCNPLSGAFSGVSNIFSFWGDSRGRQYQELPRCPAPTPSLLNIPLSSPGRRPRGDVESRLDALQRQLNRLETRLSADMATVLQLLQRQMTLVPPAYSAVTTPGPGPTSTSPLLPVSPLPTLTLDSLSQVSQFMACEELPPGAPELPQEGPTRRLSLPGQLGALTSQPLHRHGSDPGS

| SMILES | hERG current change (%, negative = inhibition) at 10uM |
| --- | --- |
| NC(=O)CSc1cn(Cc2ccc(F)cc2)c2ccccc12 | 2.24% |
| CCOc1ccc(S(=O)(=O)N(CC)CC(=O)N2CCOCC2)cc1C | 6.73% |
| Cc1ccc(Cn2nc(C)c3cc(C(=O)OCC(N)=O)sc32)cc1 | 7.64% |
| Cc1cccnc1NC(=O)c1cccc(S(=O)(=O)NCc2ccccc2)c1 | -14.9% |
| CCOC(C[n+]1c(-c2ccccc2)cc(C)cc1-c1ccccc1)OCC.[O-][Cl+3]([O-])([O-])[O-] | 3.9% |
| COc1ccc(C(=O)NCCC2=CCCCC2)cc1 | -9.79% |
| C=CC[N+]1(C)CC[C@]23c4c5ccc(O)c4O[C@H]2C(=O)CC[C@@]3(O)[C@H]1C5.[I-] (some centres unmarked) | 17.8% |
| C=CCn1c(SCn2nnc3ccccc3c2=O)nnc1-c1ccc(Br)cc1 | -62.7% |
| Cc1ccc(NC(=O)CCN2C(=O)c3ccccc3C2=O)cc1C | 4.19% |
| Cc1ccc(S(=O)(=O)N2N=C3CCCCC3C2(O)C(F)(F)F)cc1 (centres unmarked) | 4.99% |
| CC(=O)c1ccc(S(=O)(=O)NC2CC(=O)N(c3ccc(Cl)cc3)C2)cc1 (centres unmarked) | -34.8% |
| Cc1ccc(-c2nn(-c3ccccc3Cl)cc2C(=O)NCC2CCCO2)cc1 (centres unmarked) | -0.0276% |
| Cl.OCCNc1nc(N2CCCCC2)nc2ccccc12 | -58.2% |
| Cc1nc2ccsc2c(=O)n1-c1cccc(Cl)c1 | 14.4% |
| CC(=O)Nc1ccc(S(=O)(=O)NNC(=O)c2cccc(Br)c2)cc1 | 15.9% |
| COc1ccc(NC(=O)COC(=O)CCNS(=O)(=O)c2ccc(Cl)cc2)cc1 | -23.2% |
| Cc1c(NC(=O)CN2CCN(c3ccc([N+](=O)[O-])cc3)CC2)c(=O)n(-c2ccccc2)n1C | -50.1% |
| CC(C)c1ccc2oc(=O)cc(CN3CCN(Cc4ccccc4)CC3)c2c1 | 17.5% |
| CCc1ccc(NC2=CC(=O)CC(c3ccco3)C2)cc1 (centres unmarked) | 5.49% |
| Cc1nc2nc(-c3ccc(F)cc3)cn2nc1C | 7.58% |
| COc1ccc(CCNC(=O)c2nnc(CS(=O)(=O)c3ccccc3)o2)cc1OC | -6.44% |
| CC1(C)C2CCC1(CS(=O)(=O)N1CCOCC1)C(=O)C2 (centres unmarked) | -1.75% |

| SMILES | hERG current change (%, negative = inhibition) at 10uM |
| --- | --- |
| CS(=O)(=O)N(CC(=O)NCCSCc1ccccc1Cl)c1ccccc1F | -35.4% |
| COc1ccc(/C=N/n2c(=O)[nH]c3c([nH]c4ccc(Br)cc43)c2=O)cc1CN1CCOCC1 | 5.45% |
| COc1ccc(Cl)cc1NC(=O)CSc1nc2sccc2c(=O)[nH]1 | 25.2% |
| O=C(Oc1ccccc1C(=S)N1CCOCC1)c1ccccc1 | 7.59% |
| COc1cc(Nc2cc(C)nc3ncnn23)cc(OC)c1 | -8.29% |
| COc1cc2cc(CN(Cc3cccnc3)C(=O)Nc3ccccc3)c(=O)[nH]c2cc1OC | -21.8% |
| COc1ccc(OC)c(S(=O)(=O)Nc2cc3c4c(c2)CCN4C(=O)CC3)c1 | -2.69% |
| Cc1ccc(S(=O)(=O)N2CCN(C(=O)n3ccnc3)CC2)cc1 | -5.76% |
| N#Cc1ccc(CN2CCN(C(=O)c3cc(Cl)c4c(c3)OCCO4)CC2)cc1 | -67.7% |
| O=C(N/N=C/c1ccc(-c2cccc([N+](=O)[O-])c2)o1)c1ccc([N+](=O)[O-])cc1 | -40% |
| CN1C(=O)c2ccc(C(=O)Nc3ccc(Br)cn3)cc2C1=O | 7.17% |
| Cc1ccc(NC(=S)N(CCCN2CCCC2)Cc2cccn2Cc2ccc(Cl)cc2)cc1Cl | 6.99% |
| Cc1ccc(-n2ncc3c2CCCC3NC(=O)c2ccoc2)cc1C (centres unmarked) | -79.2% |
| C=CCNC(=O)C1CC2Cn3c(nc4cc(Cl)c(Cl)cc43)C2N1C (centres unmarked) | -35.4% |
| Cc1ccc(S(=O)(=O)N(C)C)cc1NC(=O)c1ccc(OC(F)(F)F)cc1 | -51.3% |
| O=C(N/N=C\c1cn(-c2ccccc2)nc1-c1ccccc1)c1ccc2c(c1)OCO2 | 11.3% |
| O=C(NCc1cccc(C(F)(F)F)c1)C1CCCN(c2cnccn2)C1 (centres unmarked) | -61% |
| COc1ccc(S(=O)(=O)N2CCCC2=O)cc1N(C)S(C)(=O)=O | 13.8% |
| COc1cc2c(cc1NC(=O)CSc1nc3ccc(C)cc3[nH]1)oc1ccccc12 | 7.65% |
| Cc1ccc(S(=O)(=O)NNC(=S)Nc2ccccc2)cc1 | 3.05% |
| Cc1ccc(C2C(C#N)=C(N)OC3=C2C(=O)CC(C)(C)C3)s1 (centres unmarked) | -4.59% |
| COc1cc(CCN2C(=O)c3cccc4cccc(c34)C2=O)c(S(=O)(=O)NCCO)cc1OC | -23.8% |
